Measurements published in PubChem BioAssay (NCI).
This is part of a sample that, as a whole, favours compounds with a hit. Of some 83,000 tested, about 20% had one in any assay.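 Single-concentration screen, 48 h exposure, 96-well plates. Endpoint: percent growth. Below 10 = active.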 Unmarked numbers belong to inactive results. The source made the active and inactive calls.

Experiments:
Assay in all cases: NCI-60 one-dose screen, 48 h (100 = growth as untreated, 0 = no growth, -100 = all killed)
Conditions in all cases: 10 µM
BT-549 breast = system: BT-549 breast
MDA-MB-435 melanoma = system: MDA-MB-435 melanoma
SW-620 colon = system: SW-620 colon
MCF7 breast = system: MCF7 breast
HCT-116 colon = system: HCT-116 colon
HCC-2998 colon = system: HCC-2998 colon
KM12 colon = system: KM12 colon

Row | SMILES | growth (BT-549 breast) [%] | growth (MDA-MB-435 melanoma) | growth (SW-620 colon) | growth (MCF7 breast) | growth (HCT-116 colon) | growth (HCC-2998 colon) | growth (KM12 colon)
1 | O=C(CCCCC(=O)Nc1ccc2c(c1)/C(=C/c1ccc[nH]1)C(=O)N2)NO | 97.1 | 74.8% | 83.9% | 61.9% | 88.3% | 101% | 78%
2 | CCCCCCCCCCCCC1C/C=C\CCCC(=O)O1 (centres undefined) | 127 | 105% | 104% | 91.7% | 105% | 129% | 112%
3 | CC(=O)c1cc(Cl)ccc1O | 105 | 101% | 95.9% | 105% | 102% | 97.4% | 96.2%
4 | O=C(O)CCCCSc1ncnc2nc[nH]c12 | 106 | 99.3% | 109% | 99.2% | 103% | 108% | 102%
5 | C=C(Cl)[C@@](Cl)(CBr)CC[C@@H](Br)C(C)(C)Cl | 78.6 | -24.2% (active) | -61.7% (active) | -51.7% (active) | -94.6% (active) | -96.9% (active) | -94.2% (active)
6 | O=C(N/N=C/c1ccccc1O)C(O)(c1ccccc1)c1ccccc1 | 70.3 | 65.2% | 51.1% | 50.7% | 8.42% (active) | 76.3% | 53.7%
7 | Cc1cc(C)c2c(n1)sc1c(Nc3ccc(Cl)cc3)ncnc12 | 29.8 | 27.3% | 34% | 16.5% | 15.1% | 54.4% | 43.1%
8 | COc1cc(Nc2ccnc(NCCCNc3ccnc4cc(Cl)ccc34)n2)cc(OC)c1 | 19.7 | -81.9% (active) | -43.3% (active) | 3.36% (active) | -53.6% (active) | -65% (active) | 47.1%
9 | CCN(CC)CCOc1nc2cc(OC)c(OC)cc2c2c1-c1ccc(OC)cc1C2=O | 81.3 | 86.2% | 45.4% | 35% | 47.4% | 82.6% | 64.7%
10 | O=C(CSSCC(=O)c1ccc(Cl)cc1)c1ccc(Cl)cc1 | 84.9 | 47.9% | 51.1% | 86.7% | 35.4% | 63.1% | 44.8%
11 | Cc1ccc(CC#N)cc1C | 124 | 88.4% | 109% | 104% | 93% | 103% | 94.7%
12 | CCOC1(OCC)OC(c2ccccc2)=C(C#N)C(/C=C\c2ccccc2)C1(OCC)OCC (centres undefined) | 95.3 | 97.2% | 83.2% | 77.4% | 53.9% | 83.1% | 84.3%
